Assay outcomes: PubChem, Center for Chemical Genomics, University of Michigan
HIV TAR-Tat = HIV-1 TAR-Tat binding disruption; AID 1259389; z-score (test concentration not listed); HIV-1 TAR RNA, Tat peptide displacement FRET; stronger effect = higher value; 0.6% of 100,000 active; active = z-score of 3 or more in at least 2 runs
CDC25B-CDK2 inh = human CDC25B-CDK2/CyclinA binding inhibition; P30305+P24941; HTRF CDC25B-CDK2/CyclinA binding, anti-His/anti-Flag; stronger effect = higher value; z-score (concentration not given with the values); 0.72% of 94,000 active; AID 1259370; in the data active = z-score above about 3.2
* marks the source's active call; other numbers are inactive results; · = not tested or not shown. Hits are enriched below; roughly 0.86% of the tested compounds scored in any of these assays.

SMILES	HIV TAR-Tat	CDC25B-CDK2 inh
Cc1oc(-c2ccccc2F)nc1CSc1nnc(C)n2c1cc1sccc12	0.75	·
CCNc1cc(N2CCN(C)CC2)c2noc3c2c1C(=O)c1ccccc1-3	0.06	-2.58
O=S(=O)(c1cccc(Cl)c1)c1nnn2c1nc(NCc1cccs1)c1sccc12	-0.59	·
CCOc1cc(C2C3=C(CCCC3=O)NC3=C2C(=O)CCC3)cc(Cl)c1O	0.23	15.8*
O=C(/C=C/c1ccc(O)c(O)c1)c1ccc(O[C@@H]2O[C@H](CO)[C@@H](O)[C@H](O)[C@H]2O)c(O)c1O	31.2*	·
Cc1cc(C)n(-c2cc(Nc3ccc(F)cc3)ncn2)n1	-0.72	·
CC(=O)Oc1ccc(OC(C)=O)c2c1C(=O)c1ccccc1C2=O	·	17*
Cc1ccc(/C=C/c2nn3c(-c4ccoc4C)nnc3s2)cc1	0.92	-1.26
N#Cc1c2ncnc(-c3ccc(Cl)cc3)c2n2ccccc12	0.92	-0.98
O=C(Nc1ccccc1)Nc1ccc(C(F)(F)F)cc1Br	·	0.07
O=C(Nc1nnc(SCc2ccc(Cl)cc2)s1)c1csnn1	1.38	-2.43
CC(O)c1nc2ccccc2[nH]1 (stereo unspecified)	·	-0.4
COc1cc(-c2oc3cc(O)cc(O)c3c(=O)c2O)ccc1O	1.75	·
Cc1cc(C(=O)C(=O)Nc2nnc(-c3ccco3)s2)c(C)n1-c1cccc(Cl)c1	8.57*	-0.62
CCCCN(CC)CCNC(=O)c1nn(C)c2c1CS(=O)(=O)c1ccccc1-2	0.79	0.55
CC(=O)N1CCOc2ccc(S(=O)(=O)N3CCC(C(=O)NC4CCC(C)CC4)CC3)cc21 (stereo unspecified)	3.64	·
CN1NC(c2ccccc2)/C(=N\OC(=O)Nc2ccccc2)SC1=S (stereo unspecified)	·	-0.8
CN(C)CCNC(=O)c1ccc(NC2=NC3CS(=O)(=O)CC3S2)cc1 (stereo unspecified)	2.12	·
O=C1CC(c2ccco2)CC2=C1C(c1ccccc1)C1=C(N2)c2ccccc2C1=O (stereo unspecified)	0.01	12.3*
O=C1C(c2ccccc2)=C(Nc2ccc(F)cc2)c2ccccc21	0.45	-1.02
CCOC(=O)CN(C=NC#N)c1ccc(OC)cc1	·	-1.61
Cc1ccc(-c2n[nH]c3c2cnc2cc4c(cc23)OCCO4)cc1	-0.73	·
Cc1cccc(C)c1Nc1c(-c2ccc(F)cc2)nc2cnccn12	·	0.83
COC(=O)C1Cc2cc(OC)c(OC)cc2C(Cc2ccc(OC)c(OC)c2)=N1 (stereo unspecified)	-0.5	8.89*
COc1ccc2ccccc2c1C1CC(=O)N2CN(Cc3ccco3)CSC2=C1C#N (stereo unspecified)	0.91	5.81*
SMILES	HIV TAR-Tat	CDC25B-CDK2 inh
CCOC(=O)c1nn(-c2ccc(Cl)cc2)c(=O)c(C#N)c1C	0.3	-1.22
CCOc1ccc(-c2n[nH]c3c2cnc2cc4c(cc23)OCCO4)cc1	16.9*	15.2*
CCOC(=O)Cc1cc(=O)n2[nH]c(-c3ccco3)nc2n1	1.75	13.2*
Cc1ccccc1/C=C/c1nn2c(-c3ccoc3C)nnc2s1	0.29	-1.16
CC(Sc1nnc(-c2ccncc2)o1)C(=O)Nc1ccc2c(c1)OCCO2 (stereo unspecified)	1.27	10.6*
NC(=O)c1nc(Nc2ccccc2)sc1NC(=O)Cc1cccs1	-0.59	·
O=C(Cc1csc(-c2ccccc2)n1)Nc1nc(-c2ccccc2)cs1	0.46	0.55
O=C(O)Cn1ncn2c(c(-n3cccc3)c3c4c(sc32)CCCC4)c1=O	2.43	6.12
CC(=O)Oc1cc2c(C(=O)NCC3CCCO3)c(C)oc2c2ccccc12 (stereo unspecified)	1.29	2.34
O=C(Nc1ccc(-n2nncc2-c2ccco2)cc1)c1cnc2n(c1=O)CCS2	7.35*	·
Cc1ccsc1CCN1CSC2=C(C#N)C(c3ccc(Cl)cc3)CC(=O)N2C1 (stereo unspecified)	2.05	3.23*
O/N=C/c1ccc(C#Cc2ccccc2)cc1	·	-1.52
O=C(Cn1c(=O)oc2cc(S(=O)(=O)NCc3ccccc3)ccc21)N1CCc2ccccc21	1.5	0.8
COc1cc(OC)cc(C(=O)Nc2nc3c(s2)CCc2ccc(OC)cc2-3)c1	1.1	-0.88
Cc1onc(-c2cccc(Br)c2)c1C(=O)O	0.05	-0.04
Cc1ccc2c(=O)cc(C(=O)Nc3nc4ccc(S(C)(=O)=O)cc4s3)oc2c1C	1.24	-1.12
COc1ccc2[nH]c(=O)cc(C(=O)O)c2c1	12.6*	0.85
Cc1nn(-c2ccc3nnc(C)n3n2)c2c1C(c1ccccc1)CC(=O)N2 (stereo unspecified)	1.27	·
CCNc1cc(N2CCCC(C(=O)OCC)C2)c2noc3c2c1C(=O)c1ccccc1-3 (stereo unspecified)	1.78	-2.01
O=C(NCCCO)Nc1ccc2nc(-c3ccccc3)c(-c3ccccc3)nc2c1	·	-0.48
O=C1c2cccnc2C(=O)N1Cc1ccc(S(=O)(=O)NCC2CCCO2)s1 (stereo unspecified)	0.81	·
